This note sets out measurements from the supplement of paper PMC6555819.

The test deals with VDR:RXRa (NR concentration 270 nM, RXRa partner concentration 90 nM). The test can be described thus: PBM binding z-score (relative to random genomic background probes); higher = stronger binding; sequences stand for … in GC…GCGATTGACAGCGTAGAATGAAGG
The procedure: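 Protein-binding microarray (Agilent 4x180K custom design, double-stranded 60-nt probes: 5' GC cap, 34-nt variable region, 24-nt constant primer region; full probe sequence given). Purified or IVT nuclear receptor:RXRα heterodimers (3:1 NR:RXRα, mostly 270:90 nM) or homodimers were incubated for 1 h in PBS with 2% milk and no ligand, then detected with Alexa488 antibodies. Fluorescence from o1-orientation probes (~5 replicates averaged) was converted to z-scores against 500 random hg19 background probes. Variable regions are seed direct-repeat (DR0–DR5) sites, all their single-nucleotide variants and half-site ablations.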
Consider GCCACTGGGGCATCAGCAGGTTACCATAACTTAA, for which the PBM binding z-score was -0.378. The sequence CGTCCAAGTTCAGAGAGGTCAGTGAATGCCGAGT came in with a PBM binding z-score of 6.86. For TGAATGAGGTTAAAGATCAGGGCACGTGGCGTCG the value was 2.19; for TCGAGTAGGTTAGGGGCCTTCAGAATGGCGTCGA, -0.482. For ACTAGTTGGTCAGCTGAGGTCAAACACAATTCGG the value was 4.9; for GATACAGGGTCAGCTAGAGGCCAGTGTATGGAAA, 3.43; for CCTGCTAGGTCCTGGTCAGCTAATCTACAGTATG, -0.588. For ATCTCTAGGAAACAAGTTCAGTGAAAGAGAGGAC the value was 1.45.

Sequence AGAATGCGGTTATTAAGATCAGGGAATTGCGGTC returned a PBM binding z-score of -0.302. Take TTACCAAGGTGAAGGGTCGTTGATGCACGCCTTG: the PBM binding z-score worked out at 1.7.

Consider TCTAGTAGATCAATAGAGGTTAAGAAAGTGCGCT, for which the PBM binding z-score turned out to be 1.84.

On to CCGACTGGGGCAGAACGGTTACCATACCATCCGG, for which the PBM binding z-score was -0.643.

CAAACTAGGTCACAGAGGTCAAATTCCGTGCGTA had a PBM binding z-score of 8.11. TAGCCTCGGTCAGATCGGGCCAGTATACGCTATA: the PBM binding z-score was -0.637. Regarding TCTTGTAGATCAGAAGGTTAAGAAAGCTGGCCAA, the PBM binding z-score was 0.671. Sequence TCATATAGGTACATGCTAGGTGAAAGTCCGATCT registered a PBM binding z-score of 0.884. ACTAGCAGGCCAAGTTTGGGTCAATCAAACAAAG gave a PBM binding z-score of 0.502. As for CCTACTGGGCCAACAGGTCATTGATATCAACGTT, the PBM binding z-score turned out to be 1.93. For CGTCTAAGGTCAGAGAGGTCAGTGAATGCCGAGT the value was 7.63; for CGTCCAAGGTCGTAGGAGGTCAGTGAAGACAGAT, 5.47; for GATACTGGGTCAGCTAGAGGCCAGAGTATGGAAA, 0.938.

Consider ACTATTTGTTGACTTAGGGCAACCGATACGACGC, for which the PBM binding z-score is 0.227. With CGAGCTAGGTCAAGGACAGTGAATCTCCGCACGC the figure was 0.904; with CCTCGGAGGACAGAAGGGCAGAGCTGTCCGCTTT, -0.902; with AGTCAAAGTTCATCTAGGTAACTTAAGATATGCT, 4.95. Sequence GCTAGCAGGCCATTTGGGTCACTAAATGACGGGC had a PBM binding z-score of 0.655. As for TCGAGTAGGTTACCGATGGGGCATTCAGCTTTCT, the PBM binding z-score amounted to 0.0364. The sequence GGAACGATGGCATTCGAGTTGATAGCATGGCGAT registered a PBM binding z-score of -0.32. The sequence CAAACTAAGTCAAGGTCAAAGTCGGTTTGTGCCA registered a PBM binding z-score of 4.62.

In turn, CCAGCCAGGTGAAAGGTAACTCAGTCTGGTACGC registered a PBM binding z-score of 0.288. With TCTATTAGTTGATTAGGGCAACCGCAACAGCGGA, the PBM binding z-score was found to be 0.526.

As to TTACCAAGTTGAAGGTCGTTGATCCCTCTGTAGA, the PBM binding z-score turned out to be 1.13. In turn, AGACTGAGGTTAAGATCAGGGAAACAGAATACAT came in with a PBM binding z-score of 0.967. For AGTCAAAGTTCACCAGGTAACGTAAGATTCAGCT the value was 4.61.

Turning to CCTACTGGGACAAGGTCATTGATCAGTCAAAGCA, the PBM binding z-score turned out to be 3.48.

In turn, GCACCAAGGTGAATAGGTCGTTGATGAGTAGGCG gave a PBM binding z-score of 0.503. In turn, TAGCCTAGGTCATGGGCCAGTAGACCACGCGAAC registered a PBM binding z-score of 1.85. AGTCAAAGTTCACTAAGTAACGTAAGATTCAGCT displayed a PBM binding z-score of 3.9. Take AGAACGAGGGCAATGAGTAGATAGCACGGGTGGC: the PBM binding z-score is 1.15. As for CGAACTAGGTCGGAACAGGACAGTGAAGGATGAT, the PBM binding z-score is -0.292.
